Data on 28 compounds can be found in ChEMBL document CHEMBL1961873, “Compounds: GSK PKIS; Assays: Nanosyn kinase panel” (2012).

Molecules are shown by their SMILES.

Assay [1] concerns Proto-oncogene tyrosine-protein kinase receptor Ret (Homo sapiens), P07949 [Y791F]. Particulars: at 1 µM.
Assay [2] addresses Macrophage-stimulating protein receptor (Homo sapiens) (UniProt Q04912). As to conditions: at 0.1 µM.
Assay [3] shares this target. Particulars: at 1 µM.
Assay [4] deals with Proto-oncogene tyrosine-protein kinase ROS (Homo sapiens) (UniProt P08922). As to conditions: at 0.1 µM.
Assay [5] has the same target. As to conditions: at 1 µM.
Assay [6] has as its target Proto-oncogene tyrosine-protein kinase Src (Homo sapiens) (UniProt P12931). Particulars: at 0.1 µM.
For assay [7] the target is unchanged. As to conditions: at 1 µM.
Assay [8] has as its target Tyrosine-protein kinase Srms (Homo sapiens) (UniProt Q9H3Y6). Particulars: at 0.1 µM.
The target is the same in assay [9]. As to conditions: at 1 µM.
Assay [10] deals with Tyrosine-protein kinase SYK (Homo sapiens) (UniProt P43405). As to conditions: at 0.1 µM.

Tyrosine-protein kinase Srms (Homo sapiens), sequence (Q9H3Y6 whole entry): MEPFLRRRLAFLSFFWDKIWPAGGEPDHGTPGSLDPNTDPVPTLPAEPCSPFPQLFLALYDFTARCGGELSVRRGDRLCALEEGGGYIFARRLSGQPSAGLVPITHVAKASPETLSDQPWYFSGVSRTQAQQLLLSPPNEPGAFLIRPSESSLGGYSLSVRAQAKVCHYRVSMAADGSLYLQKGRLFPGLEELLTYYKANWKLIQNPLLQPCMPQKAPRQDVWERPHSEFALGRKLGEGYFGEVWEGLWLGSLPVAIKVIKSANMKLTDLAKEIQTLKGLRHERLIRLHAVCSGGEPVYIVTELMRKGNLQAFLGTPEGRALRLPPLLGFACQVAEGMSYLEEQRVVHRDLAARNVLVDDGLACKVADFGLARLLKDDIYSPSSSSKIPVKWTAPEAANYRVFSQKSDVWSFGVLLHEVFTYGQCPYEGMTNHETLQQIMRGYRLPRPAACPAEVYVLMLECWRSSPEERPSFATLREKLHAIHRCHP
Proto-oncogene tyrosine-protein kinase Src (Homo sapiens), sequence (P12931 2-536 limits assumed): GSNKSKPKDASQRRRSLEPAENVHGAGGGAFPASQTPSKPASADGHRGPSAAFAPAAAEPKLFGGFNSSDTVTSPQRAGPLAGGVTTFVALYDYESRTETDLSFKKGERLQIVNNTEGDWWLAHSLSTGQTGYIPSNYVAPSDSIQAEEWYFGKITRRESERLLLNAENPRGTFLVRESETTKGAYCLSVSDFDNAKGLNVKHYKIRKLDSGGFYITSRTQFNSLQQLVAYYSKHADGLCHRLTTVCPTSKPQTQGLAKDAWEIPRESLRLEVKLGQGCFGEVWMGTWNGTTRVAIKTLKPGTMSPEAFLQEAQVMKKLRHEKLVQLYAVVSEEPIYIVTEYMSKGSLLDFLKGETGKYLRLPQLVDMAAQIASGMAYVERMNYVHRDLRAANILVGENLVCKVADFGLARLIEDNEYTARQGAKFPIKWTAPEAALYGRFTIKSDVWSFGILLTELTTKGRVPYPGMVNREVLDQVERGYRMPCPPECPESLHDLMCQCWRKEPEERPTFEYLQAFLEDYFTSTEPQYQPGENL
Proto-oncogene tyrosine-protein kinase receptor Ret (Homo sapiens), P07949 [Y791F], sequence (P07949 whole entry Y791F): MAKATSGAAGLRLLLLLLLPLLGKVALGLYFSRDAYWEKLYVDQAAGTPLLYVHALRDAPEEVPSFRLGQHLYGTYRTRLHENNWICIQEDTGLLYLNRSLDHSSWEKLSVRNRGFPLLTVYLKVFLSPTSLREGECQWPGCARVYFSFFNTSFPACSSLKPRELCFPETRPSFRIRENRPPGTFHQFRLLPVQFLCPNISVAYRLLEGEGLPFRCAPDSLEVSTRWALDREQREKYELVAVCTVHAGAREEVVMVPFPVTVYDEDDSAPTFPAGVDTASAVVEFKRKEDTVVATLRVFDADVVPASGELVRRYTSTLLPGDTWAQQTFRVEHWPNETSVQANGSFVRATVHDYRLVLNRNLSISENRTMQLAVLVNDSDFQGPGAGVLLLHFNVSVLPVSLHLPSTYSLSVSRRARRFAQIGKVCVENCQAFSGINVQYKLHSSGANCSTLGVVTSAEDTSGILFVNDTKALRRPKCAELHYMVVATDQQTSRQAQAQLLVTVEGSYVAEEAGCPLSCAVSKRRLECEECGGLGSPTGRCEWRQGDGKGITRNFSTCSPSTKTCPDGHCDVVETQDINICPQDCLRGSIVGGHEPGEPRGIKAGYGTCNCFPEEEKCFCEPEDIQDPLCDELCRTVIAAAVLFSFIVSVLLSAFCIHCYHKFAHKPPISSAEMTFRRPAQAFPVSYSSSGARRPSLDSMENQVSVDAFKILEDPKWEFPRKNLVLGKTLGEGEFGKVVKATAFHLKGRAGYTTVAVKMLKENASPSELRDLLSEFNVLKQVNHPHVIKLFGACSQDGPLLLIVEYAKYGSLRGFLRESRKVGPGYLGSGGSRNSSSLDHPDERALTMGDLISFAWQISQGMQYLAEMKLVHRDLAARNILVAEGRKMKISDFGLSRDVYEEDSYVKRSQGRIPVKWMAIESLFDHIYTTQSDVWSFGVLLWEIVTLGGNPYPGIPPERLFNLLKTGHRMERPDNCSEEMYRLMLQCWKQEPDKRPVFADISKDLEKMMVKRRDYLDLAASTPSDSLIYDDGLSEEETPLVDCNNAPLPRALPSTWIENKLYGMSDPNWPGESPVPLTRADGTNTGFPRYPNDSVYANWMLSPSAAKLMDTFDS
Macrophage-stimulating protein receptor (Homo sapiens), sequence (Q04912 25-304 limits assumed): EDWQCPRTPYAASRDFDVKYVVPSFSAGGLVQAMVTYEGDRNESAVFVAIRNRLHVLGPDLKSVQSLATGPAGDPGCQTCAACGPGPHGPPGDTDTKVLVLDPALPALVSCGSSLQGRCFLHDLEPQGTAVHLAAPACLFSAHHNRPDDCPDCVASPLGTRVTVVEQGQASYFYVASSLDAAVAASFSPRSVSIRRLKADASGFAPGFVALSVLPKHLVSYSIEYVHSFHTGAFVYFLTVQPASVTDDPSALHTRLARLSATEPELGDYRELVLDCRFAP
Macrophage-stimulating protein receptor (Homo sapiens), sequence (Q04912 310-1400 limits assumed): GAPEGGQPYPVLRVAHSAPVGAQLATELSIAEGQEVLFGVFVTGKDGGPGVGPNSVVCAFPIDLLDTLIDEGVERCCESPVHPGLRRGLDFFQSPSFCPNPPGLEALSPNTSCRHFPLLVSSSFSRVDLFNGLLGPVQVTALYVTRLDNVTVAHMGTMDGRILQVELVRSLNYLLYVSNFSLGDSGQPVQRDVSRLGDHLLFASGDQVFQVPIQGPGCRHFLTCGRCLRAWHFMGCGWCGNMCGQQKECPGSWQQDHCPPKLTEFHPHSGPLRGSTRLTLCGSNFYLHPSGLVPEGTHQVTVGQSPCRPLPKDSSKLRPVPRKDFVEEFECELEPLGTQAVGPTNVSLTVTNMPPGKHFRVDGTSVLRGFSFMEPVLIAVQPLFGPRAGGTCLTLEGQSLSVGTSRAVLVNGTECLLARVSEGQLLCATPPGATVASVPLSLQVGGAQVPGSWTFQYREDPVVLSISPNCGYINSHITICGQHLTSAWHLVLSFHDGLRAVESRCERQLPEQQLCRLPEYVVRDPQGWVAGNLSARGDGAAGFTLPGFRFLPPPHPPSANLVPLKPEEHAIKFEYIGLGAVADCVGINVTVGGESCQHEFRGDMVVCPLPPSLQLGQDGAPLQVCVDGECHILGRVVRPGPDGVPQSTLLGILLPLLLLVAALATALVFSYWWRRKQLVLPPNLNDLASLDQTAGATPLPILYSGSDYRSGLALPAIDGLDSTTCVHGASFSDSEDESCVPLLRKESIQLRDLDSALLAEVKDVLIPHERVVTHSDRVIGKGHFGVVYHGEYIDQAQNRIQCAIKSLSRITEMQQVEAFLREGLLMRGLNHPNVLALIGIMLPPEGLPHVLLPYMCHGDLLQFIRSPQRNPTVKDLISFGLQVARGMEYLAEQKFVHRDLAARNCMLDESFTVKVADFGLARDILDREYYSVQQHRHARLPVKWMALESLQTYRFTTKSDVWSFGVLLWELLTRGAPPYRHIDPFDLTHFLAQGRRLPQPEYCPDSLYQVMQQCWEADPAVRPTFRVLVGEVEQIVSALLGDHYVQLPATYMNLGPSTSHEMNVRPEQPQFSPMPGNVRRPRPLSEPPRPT

Turning to `Cc1ccc(Nc2ccnc(Nc3cccc(C(N)=O)c3)n2)cc1O`, the inhibition came to 88.7% in [1]; 0.19% in [2]; 13.3% in assay [3]; 17.4% in [4]; 61.4% in assay [5]; 78.3% in assay [6]. For the same compound, the inhibition is 90.7% in [7], 10.8% in assay [8], 41% in assay [9] and -7.65% in [10].
Turning to `COc1cccc(-n2ncc3c(N/N=C/c4ccc(S(C)(=O)=O)cc4)ncnc32)c1`, the inhibition in assay [1] is 26.7%; in assay [2], 29.4%; in assay [3] it was 44.3%; in assay [4] it was 7.29%; in [5], 27.2%; in assay [6] it was 56.5%. Further, the inhibition in assay [7] was 77.4%; in assay [8] it was 4.95%; in [9], 17.8%; in [10], -2.46%.
`CCOc1nccc2c1nc(-c1nonc1N)n2CC`: the inhibition in [1] was found to be 28.7%; in assay [2], 10%; in assay [3], 5.31%; in assay [4], 5.15%; in assay [5], 11.8%; in assay [7] it was 5.71%. Also, the inhibition in [8] was found to be 3.59%; in [9], 5.69%; in [10] it was 1.77%.
Take `OCc1ccc(-c2nc(-c3ccccn3)c(-c3ccc4c(c3)OCO4)[nH]2)cc1`: the inhibition in assay [1] was 6.59%; in assay [2] it was -1.95%; in assay [3], -0.55%; in assay [4], 6.84%; in assay [5] it was 8.11%; in assay [6] it was -0.99%. Also, the inhibition in assay [7] was 10.6%; in [8], 0.43%; in assay [9], -1.19%; in assay [10] it was -7.53%.
Consider `CN(C)c1cc2c(Nc3ccc4c(cnn4Cc4ccccc4)c3)ncnc2cn1`, for which the inhibition in assay [1] was 34.4%; in [2], 1.53%; in assay [3] it was 0.62%; in assay [4], 2.34%; in assay [5], 2.03%; in assay [6] it was 3.91%. Also, the inhibition in [7] was 13.1%; in [8] it was -0.2%; in assay [9], 1.29%; in [10], 0.89%.
Take `O=S(=O)(CCOCc1ccc(-c2ccc3ncnc(Nc4ccc(OCc5cccc(F)c5)c(Cl)c4)c3c2)o1)c1ccccc1`: the inhibition is 7.27% in assay [1]; 3.62% in assay [2]; 1.46% in [3]; 2.65% in assay [4]; 3.57% in [5]; 0.66% in assay [6]. In addition, the inhibition in assay [7] is 0.4%; in [8], -1.31%; in assay [9] it was -2.52%; in assay [10], 1.93%.
`NC(=O)c1sc(-n2cnc3ccccc32)cc1OCc1ccccc1Br`: the inhibition in assay [1] came out at 15.3%; in assay [2], 9.12%; in assay [3], 9.57%; in assay [4], 7.48%; in assay [5] it was 10.1%; in [6] it was 7.25%. In addition, the inhibition in assay [7] was 12.9%; in [8], -2.72%; in [9], -2.44%; in assay [10] it was 0.26%.
Turning to `Cc1ccc(NC(=O)CC2CC2)cc1-c1ccc(C(=O)NCC2CC2)cc1`, the inhibition was 28.8% in assay [1]; -0.78% in assay [2]; 1.45% in assay [3]; 4.69% in assay [4]; 8.56% in [5]; 4.43% in [6]. Further, the inhibition is 8.28% in assay [7], 0.3% in assay [8], 5.61% in [9] and -2.32% in assay [10].
For `Nc1nccc(-c2c(-c3ccc(F)cc3)nn3cc(C(F)(F)F)ccc23)n1`, the inhibition is 3.56% in assay [1]; 1.05% in assay [2]; -2.78% in assay [3]; 4.58% in [4]; 2.24% in [5]; 1.35% in assay [6]. The inhibition was 1.39% in assay [7], 0.31% in [8], -1.94% in [9] and -0.75% in [10].
Regarding `NS(=O)(=O)c1ccc(NC=C2C(=O)Nc3ccc4ncsc4c32)cc1`, the inhibition in [1] was found to be 72.4%; in assay [2], 10.4%; in assay [3], 56.3%; in [4] it was 17.3%; in assay [5], 36.8%; in assay [6], 14.2%. In addition, the inhibition was 61.9% in assay [7], -1.05% in assay [8], 0.07% in assay [9] and -8.02% in [10].
Consider `c1ccc(Cc2nc3ccc(Nc4ncnc5ccccc45)cc3[nH]2)cc1`, for which the inhibition stood at 6.8% in [1]; 4.08% in [2]; 5.82% in assay [3]; 4.22% in assay [4]; 0.79% in assay [6]; 12.8% in assay [7]. Besides, the values for the inhibition in assay [8], in assay [9] and in assay [10] were -1.79%, -2.82% and 8.94%, respectively.
As for `COc1ccc(-c2nn3ncccc3c2-c2ccnc(Nc3cccc(C(F)(F)F)c3)n2)cc1`, the inhibition in assay [1] was 6.6%; in [2] it was 0.53%; in assay [3], -3.48%; in assay [4], 2.58%; in assay [5] it was 4.13%; in [6], 6.2%. In addition, the inhibition in [7] was 10%; in assay [8], -1.6%; in assay [9] it was 1.75%; in assay [10] it was -1.06%.
As to `COc1cccc(-n2ncc3c(N/N=C/c4ccc(C)cc4)ncnc32)c1`, the inhibition in assay [1] worked out at 13.9%; in [2], 2.1%; in [3], 9.64%; in [4] it was 14.2%; in assay [5], 38.4%; in [6] it was 14.2%. For the same compound, the inhibition in assay [7] was 32.9%; in [8], -2.37%; in assay [9] it was -0.01%; in assay [10], 0.52%.
On to `Cc1ccc(O)cc1Nc1ccnc2ccc(S(C)(=O)=O)cc12`, for which the inhibition amounted to 89.5% in assay [1]; 5.15% in [2]; 6.07% in assay [3]; 5.41% in [4]; 8.68% in assay [5]; 92.2% in assay [6]. The inhibition in assay [7] is 95.1%; in assay [8] it was 27.4%; in assay [9], 69%; in assay [10], -7.79%.
Turning to `N#Cc1c(NC(=O)c2ccccc2F)sc2c1CCCC2`, the inhibition was 1.78% in [1]; -0.97% in assay [2]; -3.33% in assay [3]; 1.04% in assay [4]; 0.32% in assay [5]; -4.11% in [6]. The inhibition in assay [7] is -4.48%; in assay [8] it was 2.55%; in assay [9], 1.79%; in assay [10], 0.7%.
Take `NS(=O)(=O)c1ccc(-c2cc3ccncc3cc2OCc2ccccc2)cc1`: the inhibition is 8.79% in assay [1]; 3.44% in [2]; 8.77% in [3]; 5.03% in assay [4]; 11% in assay [5]; -0.21% in assay [6]. Moreover, the inhibition is 6.83% in assay [7], 0.62% in [8], 1.62% in [9] and 2.96% in [10].
With `O=C(Nc1ccc(Oc2ccc3[nH]c(NC(=O)c4ccco4)nc3c2)cc1)Nc1cc(C(F)(F)F)ccc1F`, the inhibition in assay [1] is 82.3%; in [2], -2.7%; in assay [3], 17.2%; in assay [4], 0.05%; in assay [5] it was 11.1%; in [6] it was 7.67%. The inhibition in [7] was 37%; in assay [8], 3.74%; in assay [9], -0.11%; in [10], 1.01%.
As to `COC(=O)c1ccc2c(c1)C(=Cc1cc(Br)c(O)c(Br)c1)C(=O)N2`, the inhibition came to 21.5% in assay [1]; 1.56% in assay [2]; 3.36% in assay [3]; 6.38% in assay [4]; 9.41% in assay [5]; 8.74% in assay [6]. Besides, the inhibition in assay [7] turned out to be 19.6%; in assay [8] it was 30.9%; in assay [9], 75.9%; in [10] it was 0.74%.
For the compound `CN(C)C(=O)O[C@H]1CN[C@H](C#Cc2cc3ncnc(Nc4ccc(OCc5cccc(F)c5)c(Cl)c4)c3s2)C1`, the inhibition came out at 9.1% in assay [1]; 1.31% in [2]; 5.82% in assay [3]; 4.25% in [4]; 4.65% in assay [5]; 3.86% in assay [6]. Also, the inhibition in assay [7] is 6.56%; in assay [8], 0.59%; in assay [9], 0.93%; in assay [10], -7.75%.
Turning to `Cc1ccc2c(-c3ccnc(Nc4cccc(C(F)(F)F)c4)n3)c(-c3ccccc3)nn2n1`, the inhibition in [1] amounted to 37.9%; in assay [2], 2.85%; in [3], 13.6%; in assay [4] it was 7.31%; in assay [5] it was 9.43%; in assay [6], 25.3%. The inhibition in [7] came out at 72.9%; in assay [8] it was 1.71%; in assay [9], 22.1%; in assay [10] it was 0.45%.
Regarding `Cc1ccc2c(-c3ccnc(Nc4ccc5c(c4)OCCO5)n3)c(-c3ccc(C(F)(F)F)cc3)nn2n1`, the inhibition in assay [1] was 5.72%; in [2], -0.07%; in [3], 4.33%; in assay [4] it was 1.22%; in assay [5] it was 2.46%; in assay [6] it was 1.69%. Also, the inhibition in [7] was 5.52%; in [8] it was -0.03%; in assay [9], 0.07%; in assay [10], -0.8%.
In the case of `CCn1c(-c2nonc2N)nc2ccc(F)cc21`, the inhibition stood at 11.3% in assay [1]; 0.5% in assay [2]; 6.19% in assay [3]; 5.7% in assay [4]; 8.6% in [5]; 4.3% in [6]. Also, the inhibition in [7] is 9.9%; in assay [8], -2.63%; in [9] it was -0.49%; in assay [10] it was 3.17%.
`O=C1Nc2ccccc2/C1=C/Nc1ccc2[nH]c(=O)[nH]c2c1`: the inhibition in assay [1] was found to be 67%; in assay [2] it was 5.9%; in assay [3], 10.9%; in [4], 3.89%; in [5] it was 11.8%; in assay [6], 5.5%. For the same compound, the inhibition is 31% in [7], -2.08% in assay [8], 3.2% in [9] and 3.76% in assay [10].
As for `NS(=O)(=O)c1ccc(N/N=C2\C(=O)Nc3ccc(Cl)cc32)cc1`, the inhibition in assay [1] is 22.3%; in assay [2], 3.12%; in assay [4], 4.68%; in assay [5], 4.73%; in assay [6] it was -2.96%; in [7] it was 14.1%. Moreover, the inhibition was 0.76% in assay [8], 0.2% in assay [9] and -0.57% in assay [10].
As to `CCn1c(-c2nonc2N)nc2c(C#CC(C)(C)O)nc(OCCNC)cc21`, the inhibition came to 28.9% in [1]; 6.88% in [2]; 6.88% in [4]; 6.96% in assay [5]; 8.38% in [6]; 11.9% in assay [7]. In addition, the figures for the inhibition in [8], in assay [9] and in assay [10] were -1.55%, -2.34% and 1.27%, respectively.
Regarding `[O-][S+]1CCN(Cc2ccc(-c3ccc4ncnc(Nc5ccc(OCc6ccccc6)c(Cl)c5)c4c3)o2)CC1`, the inhibition in assay [1] worked out at 5.41%; in [2], 1.76%; in [3] it was 1.89%; in assay [4], 2.65%; in assay [5], 3.8%; in assay [6] it was 1.76%. For the same compound, the inhibition in assay [7] was 6.34%; in [8] it was -2.27%; in assay [9], -2%; in assay [10], 1.18%.
For the compound `CCS(=O)(=O)c1ccc(OC)c(Nc2ncc(-c3cccc(OC)c3)o2)c1`, the inhibition was 67.1% in [1]; 3.89% in [2]; 3.42% in assay [3]; 9.78% in assay [4]; 43.3% in assay [5]; 30.7% in [6]. The inhibition in [7] was 79.4%; in assay [8], 2.74%; in assay [9], 30.6%; in assay [10], -0.11%.
Regarding `c1ccc(Nc2ncc(-c3ccccc3)o2)cc1`, the inhibition worked out at 11.5% in [1]; 8.13% in assay [2]; 9.16% in [3]; 7.47% in [4]; 5.92% in [5]; 9.27% in [6]. Also, the inhibition turned out to be 14.3% in assay [7], 0.17% in assay [8], 2.19% in [9] and 1.8% in [10].
